Source: the supplement of paper PMC11732987, “Enantioselective OTUD7B fragment discovery through chemoproteomics screening and high-throughput optimisation” (Communications Chemistry, 2025)

How the values were obtained:
Experiment in all cases: log2 ratio of Biotin-Ahx-Ub-VS probe labelling (fragment/DMSO); higher = less target engagement (more negative = stronger competition), active = hit call of the paper (q ≤ 0.05, log2 ratio ≤ -1)
Details in all cases: compound concentration: 200 uM; treatment time: 3 h
USP9X = USP9X (UniProt Q93008)
Outline: (§1)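 Using Biotin-Ahx-Ub-VS at 0.5 µM final for 1 h, DUBs were labelled in HEK293T lysate (495 µg per sample) that had first been treated in triplicate with fragment at 200 µM or vehicle for 3 h. NeutrAvidin enrichment, LysC and trypsin digestion and diaPASEF LC-MS/MS followed. Spectronaut label-free quantities were global-median-normalised. Values are average log2 fragment/vehicle ratios by unpaired t-test, using proteins with ≥2 unique peptides.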

UniProt O00487 = target: UniProt O00487
Outline: as §1

UniProt O00507 = target: UniProt O00507
Outline: as §1

UniProt P51784 = target: UniProt P51784
Outline: as §1

UniProt Q5T2D3 = target: T1, UniProt Q5T2D3
T1 sequence (whole entry): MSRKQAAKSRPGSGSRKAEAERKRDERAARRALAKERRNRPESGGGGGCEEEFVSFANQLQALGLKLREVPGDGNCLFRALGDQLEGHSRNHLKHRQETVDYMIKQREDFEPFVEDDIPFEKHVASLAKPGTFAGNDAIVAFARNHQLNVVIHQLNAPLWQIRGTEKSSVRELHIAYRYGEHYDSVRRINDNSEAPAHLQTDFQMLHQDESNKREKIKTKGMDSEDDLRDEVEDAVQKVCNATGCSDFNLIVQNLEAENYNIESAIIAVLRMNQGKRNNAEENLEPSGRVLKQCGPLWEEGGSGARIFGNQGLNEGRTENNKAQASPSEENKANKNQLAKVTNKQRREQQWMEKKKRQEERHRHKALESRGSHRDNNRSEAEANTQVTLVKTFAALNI
Outline: as §1

UniProt Q8TE49 = target: T2, UniProt Q8TE49
T2 sequence (whole entry): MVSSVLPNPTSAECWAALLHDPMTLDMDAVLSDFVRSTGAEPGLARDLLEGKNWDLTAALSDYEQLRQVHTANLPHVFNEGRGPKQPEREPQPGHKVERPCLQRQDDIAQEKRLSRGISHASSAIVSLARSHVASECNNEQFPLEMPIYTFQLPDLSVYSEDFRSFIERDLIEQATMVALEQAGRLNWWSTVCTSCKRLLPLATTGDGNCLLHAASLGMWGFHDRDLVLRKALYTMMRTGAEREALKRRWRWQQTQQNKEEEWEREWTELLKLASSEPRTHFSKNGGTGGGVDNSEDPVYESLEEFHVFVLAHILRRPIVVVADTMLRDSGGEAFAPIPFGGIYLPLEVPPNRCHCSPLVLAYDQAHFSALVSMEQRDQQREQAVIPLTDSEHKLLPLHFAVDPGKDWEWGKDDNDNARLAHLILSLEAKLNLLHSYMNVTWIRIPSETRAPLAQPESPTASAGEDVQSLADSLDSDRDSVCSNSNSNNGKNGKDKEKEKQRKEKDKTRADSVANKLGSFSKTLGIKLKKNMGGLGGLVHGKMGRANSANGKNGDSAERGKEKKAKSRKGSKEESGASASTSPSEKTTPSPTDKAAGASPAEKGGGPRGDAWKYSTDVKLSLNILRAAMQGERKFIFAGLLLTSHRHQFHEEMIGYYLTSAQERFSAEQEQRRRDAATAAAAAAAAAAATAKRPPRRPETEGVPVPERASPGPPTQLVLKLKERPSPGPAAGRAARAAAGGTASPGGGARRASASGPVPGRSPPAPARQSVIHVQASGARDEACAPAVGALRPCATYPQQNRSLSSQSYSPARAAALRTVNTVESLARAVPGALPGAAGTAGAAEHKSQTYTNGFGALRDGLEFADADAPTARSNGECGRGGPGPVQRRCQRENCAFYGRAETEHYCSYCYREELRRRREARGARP
Outline: as §1

UniProt Q9P2H5 = target: T3, UniProt Q9P2H5
T3 sequence (whole entry): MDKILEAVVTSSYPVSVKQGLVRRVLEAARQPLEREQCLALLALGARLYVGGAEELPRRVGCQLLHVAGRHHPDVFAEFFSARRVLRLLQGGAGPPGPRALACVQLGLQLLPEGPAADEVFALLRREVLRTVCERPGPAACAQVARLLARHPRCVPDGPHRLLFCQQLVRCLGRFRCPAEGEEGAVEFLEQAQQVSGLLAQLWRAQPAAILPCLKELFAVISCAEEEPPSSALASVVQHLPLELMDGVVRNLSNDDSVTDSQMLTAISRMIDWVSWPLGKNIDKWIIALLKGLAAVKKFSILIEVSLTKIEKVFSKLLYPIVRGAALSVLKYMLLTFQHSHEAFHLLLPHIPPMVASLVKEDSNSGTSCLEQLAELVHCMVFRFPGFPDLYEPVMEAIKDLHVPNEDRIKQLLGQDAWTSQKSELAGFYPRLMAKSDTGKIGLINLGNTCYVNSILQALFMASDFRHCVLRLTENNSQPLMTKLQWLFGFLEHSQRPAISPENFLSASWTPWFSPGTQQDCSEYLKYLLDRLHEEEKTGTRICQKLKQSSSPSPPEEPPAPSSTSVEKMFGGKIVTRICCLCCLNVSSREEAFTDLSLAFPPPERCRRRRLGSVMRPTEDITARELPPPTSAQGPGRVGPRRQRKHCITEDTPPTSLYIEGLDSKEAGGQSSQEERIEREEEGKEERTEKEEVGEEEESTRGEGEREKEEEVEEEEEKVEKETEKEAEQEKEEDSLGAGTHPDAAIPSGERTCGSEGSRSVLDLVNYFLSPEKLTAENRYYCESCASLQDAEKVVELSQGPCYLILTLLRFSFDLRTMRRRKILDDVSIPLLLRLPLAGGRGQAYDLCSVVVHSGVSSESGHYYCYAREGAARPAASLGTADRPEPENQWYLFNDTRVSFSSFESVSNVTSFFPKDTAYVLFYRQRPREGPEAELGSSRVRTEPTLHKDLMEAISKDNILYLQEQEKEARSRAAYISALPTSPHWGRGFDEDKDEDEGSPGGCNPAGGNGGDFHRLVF
Outline: as §1

UniProt Q9UGI0 = target: T4, UniProt Q9UGI0
T4 sequence (whole entry): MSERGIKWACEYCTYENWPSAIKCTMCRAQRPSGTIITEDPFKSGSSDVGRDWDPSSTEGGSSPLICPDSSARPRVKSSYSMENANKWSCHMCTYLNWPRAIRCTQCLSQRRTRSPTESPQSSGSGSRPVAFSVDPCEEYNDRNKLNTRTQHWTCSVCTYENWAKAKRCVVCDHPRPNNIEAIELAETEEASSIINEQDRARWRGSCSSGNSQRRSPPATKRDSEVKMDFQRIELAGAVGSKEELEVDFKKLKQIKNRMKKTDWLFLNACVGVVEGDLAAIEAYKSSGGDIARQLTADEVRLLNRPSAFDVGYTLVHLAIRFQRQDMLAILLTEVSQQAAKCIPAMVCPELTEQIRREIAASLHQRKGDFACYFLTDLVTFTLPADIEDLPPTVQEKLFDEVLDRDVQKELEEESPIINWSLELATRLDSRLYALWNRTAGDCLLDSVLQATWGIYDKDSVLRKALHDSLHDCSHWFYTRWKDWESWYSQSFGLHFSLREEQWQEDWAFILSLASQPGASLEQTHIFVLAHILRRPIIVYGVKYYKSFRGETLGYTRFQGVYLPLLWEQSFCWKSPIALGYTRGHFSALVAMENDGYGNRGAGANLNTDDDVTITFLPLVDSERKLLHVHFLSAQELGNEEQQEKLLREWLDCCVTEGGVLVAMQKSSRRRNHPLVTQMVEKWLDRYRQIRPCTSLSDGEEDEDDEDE
Outline: as §1

YOD1 = target: T5, YOD1 (UniProt Q5VVQ6)
T5 sequence (whole entry): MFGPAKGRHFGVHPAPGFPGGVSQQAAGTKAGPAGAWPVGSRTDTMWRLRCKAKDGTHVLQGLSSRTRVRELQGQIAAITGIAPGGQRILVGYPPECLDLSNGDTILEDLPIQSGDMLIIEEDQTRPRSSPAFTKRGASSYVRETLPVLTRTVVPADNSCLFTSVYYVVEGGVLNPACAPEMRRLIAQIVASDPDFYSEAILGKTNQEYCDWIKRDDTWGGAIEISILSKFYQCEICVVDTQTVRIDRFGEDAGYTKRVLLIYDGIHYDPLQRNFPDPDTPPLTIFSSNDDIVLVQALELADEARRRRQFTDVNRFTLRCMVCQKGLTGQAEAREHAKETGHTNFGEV
Outline: as §1

Measured: log2 ratio of Biotin-Ahx-Ub-VS probe labelling

Chain of UniProt P51784 (P51784 whole entry): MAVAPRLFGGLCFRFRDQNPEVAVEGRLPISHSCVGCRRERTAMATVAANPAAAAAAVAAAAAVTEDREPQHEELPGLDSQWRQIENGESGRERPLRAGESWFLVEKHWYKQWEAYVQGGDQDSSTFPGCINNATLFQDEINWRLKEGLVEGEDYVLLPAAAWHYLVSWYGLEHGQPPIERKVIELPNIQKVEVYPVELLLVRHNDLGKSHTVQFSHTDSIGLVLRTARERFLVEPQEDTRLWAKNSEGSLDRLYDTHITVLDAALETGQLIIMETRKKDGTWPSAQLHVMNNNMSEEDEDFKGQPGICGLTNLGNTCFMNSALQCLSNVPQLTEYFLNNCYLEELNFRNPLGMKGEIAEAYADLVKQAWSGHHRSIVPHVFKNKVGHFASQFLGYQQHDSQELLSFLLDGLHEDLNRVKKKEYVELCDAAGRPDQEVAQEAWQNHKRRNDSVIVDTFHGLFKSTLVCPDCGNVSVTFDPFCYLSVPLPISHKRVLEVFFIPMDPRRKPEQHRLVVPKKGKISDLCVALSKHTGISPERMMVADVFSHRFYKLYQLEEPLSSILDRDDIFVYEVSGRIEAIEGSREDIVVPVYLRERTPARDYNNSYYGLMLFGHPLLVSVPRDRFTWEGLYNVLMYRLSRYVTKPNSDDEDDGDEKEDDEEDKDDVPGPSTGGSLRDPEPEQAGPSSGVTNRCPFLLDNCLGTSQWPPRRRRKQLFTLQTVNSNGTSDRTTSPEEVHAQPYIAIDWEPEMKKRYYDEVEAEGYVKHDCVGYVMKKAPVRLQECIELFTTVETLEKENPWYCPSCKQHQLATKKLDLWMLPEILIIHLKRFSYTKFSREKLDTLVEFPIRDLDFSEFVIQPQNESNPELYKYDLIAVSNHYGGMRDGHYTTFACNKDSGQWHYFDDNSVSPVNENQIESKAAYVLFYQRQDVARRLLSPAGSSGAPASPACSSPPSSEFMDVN
Chain of UniProt O00487 (O00487 whole entry): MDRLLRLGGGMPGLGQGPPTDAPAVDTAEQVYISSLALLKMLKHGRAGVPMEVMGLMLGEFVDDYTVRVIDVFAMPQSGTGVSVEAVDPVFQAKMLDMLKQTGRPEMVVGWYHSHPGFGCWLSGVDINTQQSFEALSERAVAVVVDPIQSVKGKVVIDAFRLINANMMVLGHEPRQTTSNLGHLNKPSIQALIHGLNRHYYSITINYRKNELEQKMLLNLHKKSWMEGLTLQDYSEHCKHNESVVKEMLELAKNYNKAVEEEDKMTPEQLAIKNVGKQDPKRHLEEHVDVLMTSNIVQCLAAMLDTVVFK
Chain of USP9X (Q93008 whole entry, the tested form may be a part): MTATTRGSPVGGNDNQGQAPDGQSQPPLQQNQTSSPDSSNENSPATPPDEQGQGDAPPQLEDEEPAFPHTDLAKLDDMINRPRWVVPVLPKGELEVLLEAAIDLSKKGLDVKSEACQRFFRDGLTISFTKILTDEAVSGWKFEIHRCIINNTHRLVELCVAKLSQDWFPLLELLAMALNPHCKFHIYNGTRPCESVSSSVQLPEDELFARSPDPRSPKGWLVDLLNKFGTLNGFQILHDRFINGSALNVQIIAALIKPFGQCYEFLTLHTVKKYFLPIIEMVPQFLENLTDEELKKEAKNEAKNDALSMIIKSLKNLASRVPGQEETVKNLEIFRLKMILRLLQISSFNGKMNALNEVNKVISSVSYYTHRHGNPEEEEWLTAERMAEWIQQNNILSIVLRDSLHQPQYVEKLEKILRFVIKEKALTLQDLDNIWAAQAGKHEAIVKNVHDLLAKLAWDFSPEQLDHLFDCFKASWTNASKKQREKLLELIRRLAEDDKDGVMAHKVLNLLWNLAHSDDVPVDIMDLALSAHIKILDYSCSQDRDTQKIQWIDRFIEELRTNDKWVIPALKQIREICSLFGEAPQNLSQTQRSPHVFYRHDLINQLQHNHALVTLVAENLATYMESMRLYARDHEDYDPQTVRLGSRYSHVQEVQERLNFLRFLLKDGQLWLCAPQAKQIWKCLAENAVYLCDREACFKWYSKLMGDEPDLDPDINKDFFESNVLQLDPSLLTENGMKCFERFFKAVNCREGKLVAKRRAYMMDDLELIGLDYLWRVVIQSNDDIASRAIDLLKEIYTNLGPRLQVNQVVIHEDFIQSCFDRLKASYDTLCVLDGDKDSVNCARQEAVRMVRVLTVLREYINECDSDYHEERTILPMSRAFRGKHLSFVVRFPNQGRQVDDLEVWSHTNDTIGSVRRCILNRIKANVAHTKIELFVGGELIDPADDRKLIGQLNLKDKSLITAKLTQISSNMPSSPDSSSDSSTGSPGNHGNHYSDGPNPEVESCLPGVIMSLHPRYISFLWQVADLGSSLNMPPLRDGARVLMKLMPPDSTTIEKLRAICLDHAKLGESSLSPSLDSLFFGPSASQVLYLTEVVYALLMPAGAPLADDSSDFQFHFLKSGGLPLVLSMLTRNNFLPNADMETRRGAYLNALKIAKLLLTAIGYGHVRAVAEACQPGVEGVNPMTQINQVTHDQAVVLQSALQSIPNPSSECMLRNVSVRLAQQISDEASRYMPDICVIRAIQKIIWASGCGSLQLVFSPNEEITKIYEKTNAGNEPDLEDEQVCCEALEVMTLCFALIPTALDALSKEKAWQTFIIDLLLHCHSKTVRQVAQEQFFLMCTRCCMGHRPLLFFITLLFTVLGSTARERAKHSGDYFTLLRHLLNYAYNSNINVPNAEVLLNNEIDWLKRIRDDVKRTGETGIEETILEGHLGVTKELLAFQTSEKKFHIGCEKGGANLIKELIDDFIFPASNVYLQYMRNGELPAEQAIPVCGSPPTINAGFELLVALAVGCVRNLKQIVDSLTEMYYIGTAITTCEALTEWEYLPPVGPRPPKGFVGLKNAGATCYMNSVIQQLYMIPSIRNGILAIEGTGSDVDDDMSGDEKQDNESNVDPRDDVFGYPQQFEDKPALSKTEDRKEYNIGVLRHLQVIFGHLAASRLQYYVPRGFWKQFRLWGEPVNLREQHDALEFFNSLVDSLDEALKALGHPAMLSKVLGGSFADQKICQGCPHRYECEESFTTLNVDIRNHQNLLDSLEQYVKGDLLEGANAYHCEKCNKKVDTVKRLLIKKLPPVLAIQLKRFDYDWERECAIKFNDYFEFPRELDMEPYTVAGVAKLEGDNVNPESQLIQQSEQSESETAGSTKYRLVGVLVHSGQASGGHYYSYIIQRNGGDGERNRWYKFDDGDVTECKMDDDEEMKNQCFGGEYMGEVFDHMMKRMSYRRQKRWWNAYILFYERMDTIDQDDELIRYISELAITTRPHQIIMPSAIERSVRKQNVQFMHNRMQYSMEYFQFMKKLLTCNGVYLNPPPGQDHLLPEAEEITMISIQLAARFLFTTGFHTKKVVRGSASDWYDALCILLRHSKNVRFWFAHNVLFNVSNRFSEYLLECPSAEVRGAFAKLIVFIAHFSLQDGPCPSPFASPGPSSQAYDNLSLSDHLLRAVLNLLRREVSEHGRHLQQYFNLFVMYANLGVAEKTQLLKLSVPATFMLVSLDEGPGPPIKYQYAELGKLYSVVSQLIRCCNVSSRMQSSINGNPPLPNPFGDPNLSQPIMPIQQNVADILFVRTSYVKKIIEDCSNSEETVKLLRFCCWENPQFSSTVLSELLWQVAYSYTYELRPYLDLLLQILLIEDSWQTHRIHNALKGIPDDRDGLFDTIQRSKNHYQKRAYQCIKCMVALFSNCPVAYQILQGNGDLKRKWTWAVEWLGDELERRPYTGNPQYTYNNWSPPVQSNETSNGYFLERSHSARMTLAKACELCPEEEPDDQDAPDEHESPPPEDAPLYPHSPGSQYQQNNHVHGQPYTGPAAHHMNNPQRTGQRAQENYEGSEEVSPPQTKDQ

O=C(CCl)Nc1cccc2ncccc12
active: UniProt Q9UGI0 -1.64
inactive: USP9X -0.112 | UniProt O00487 0.0189 | UniProt O00507 0.145 | UniProt P51784 0.265 | UniProt Q5T2D3 -0.164 | UniProt Q8TE49 -0.784 | UniProt Q9P2H5 -0.437 | YOD1 0.469
